# In PubChem BioAssay:
# For part of these data: Potency and affinity values are given separately.
# Tests used:
# [1] = suppressors of polyQ aggregation in yeast, 75Q-TubU reporter (AID 1593); conditions: Yeast 75Q polyglutamine aggregation reporter
# [2] = rescue of polyQ-huntingtin neuronal dysfunction in worms, whole organism, C. elegans mechanosensory neurons, N-terminal huntingtin (AID 1599); conditions: touch response, stronger effect = higher value
# [3] = inhibitors of mitochondrial cytochrome c release, biochemical, purified mitochondria (AID 1603); conditions: stronger effect = lower value;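 further: mouse liver mitochondria challenged with calcium chloride; signal normalized to the plate average as 100%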
# [4] = inhibitors of polyQ protein aggregation (AID 1604); conditions: polyglutamine-induced protein aggregation inhibition assay; stronger effect = higher value; tested at 2.5 µM
# [5] = enhancers of glutamate uptake in motor neurons, MN-1 cell line (AID 1612); conditions: MN-1 motor neuron cells, stronger effect = higher value;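 further: tested at 1 µM final; 0% = mean of DMSO vehicle wells on each plate; positive means more glutamate uptake than control and negative means less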
# [6] = suppressors of polyglutamine aggregation in yeast, 75Q-TubH (AID 1616); conditions: S. cerevisiae 75Q-TubH polyglutamine aggregation suppression; stronger effect = higher value
structure (smiles),measurement,setting,value
N.N.O=C(O)C1(C(=O)O)CCC1.[Pt],score,[1],1.14
same,rescue above control,[2],12.6
same,cytochrome c release ratio,[3],0.66
same,inhibition of aggregation,[4],37.7%
same,glutamate uptake change,[5],-9.42%
same,aggregation suppression score,[6],1.13
